# The source made the active and inactive calls.
# Legend:
# [1] = test system: Wnt5a (protein binding on small-molecule microarray); assay: Wnt5a binders on small-molecule microarray, primary screen, biophysical, 635/667 nm fluorescence (AID 1142); conditions: 635 nm fluorescence, higher = more signal;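 note: fluorescence read at 667 nm with signal to noise per printed feature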
# [2] = cell viability in Huh7 cells, primary screen, cytotoxicity control for HCV replication inhibitor project, CellTiter-Glo luminescence, basal, 48 h (AID 1143); conditions: Huh7 HCV replicon, higher = more signal, called active from +8 up or from −8 down;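 note: Huh7 hepatoma cells carrying a hepatitis C replication reporter with no stimulus; test concentration not given here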
# [3] = CREB reporter modulators without forskolin, primary screen, cell-based, PC12, CRE-LacZ reporter, unstimulated (AID 1145); conditions: no forskolin, luminescence, 4.5 h, higher = more signal, called active from +8 up or from −8 down
# [4] = CREB reporter modulators under forskolin, primary screen, cell-based, PC12, CRE-LacZ reporter, forskolin-stimulated (AID 1146); conditions: luminescence, 4.5 h, higher = more signal, called active from +8 up or from −8 down;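 note: PC12 cells with 6xCRE LacZ reporter stimulated by forskolin 10 µM; beta-galactosidase reporter signal reflecting CREB driven transcription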
# [5] = biological target: Streptavidin (Streptomyces avidinii) (UniProt P22629); assay: streptavidin binders on small-molecule microarray, primary screen, artefact control for SMM compound annotation, biophysical, 635/667 nm fluorescence (AID 1147); conditions: streptavidin binding, higher = more signal;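 note: signal reflects streptavidin binding to arrayed compounds as a control protein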
# Streptavidin (Streptomyces avidinii), sequence (P22629 whole entry, looked up): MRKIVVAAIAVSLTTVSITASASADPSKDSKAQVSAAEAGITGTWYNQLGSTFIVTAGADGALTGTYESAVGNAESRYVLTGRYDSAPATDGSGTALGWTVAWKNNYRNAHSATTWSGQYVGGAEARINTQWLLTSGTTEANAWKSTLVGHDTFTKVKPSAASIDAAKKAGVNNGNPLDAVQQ
# [6] = small-molecule binders of probe aInhba, primary screen, biochemical, small-molecule microarray, 635/667 nm fluorescence (AID 1148); conditions: higher = more signal;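 note: score merges 667nm spot fluorescence with signal-to-noise for antibody binding to printed compounds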
# Torsin-1A (Homo sapiens) [7] = biological target: Torsin-1A (Homo sapiens) (UniProt O14656); assay: torsin A binders from cell lysate, primary screen, small-molecule microarray, wild-type, 635/667 nm (AID 1149); conditions: COS7 hTOR1A-WT lysate, 635 nm fluorescence, higher = more signal
# Torsin-1A (Homo sapiens), sequence (O14656 whole entry, looked up): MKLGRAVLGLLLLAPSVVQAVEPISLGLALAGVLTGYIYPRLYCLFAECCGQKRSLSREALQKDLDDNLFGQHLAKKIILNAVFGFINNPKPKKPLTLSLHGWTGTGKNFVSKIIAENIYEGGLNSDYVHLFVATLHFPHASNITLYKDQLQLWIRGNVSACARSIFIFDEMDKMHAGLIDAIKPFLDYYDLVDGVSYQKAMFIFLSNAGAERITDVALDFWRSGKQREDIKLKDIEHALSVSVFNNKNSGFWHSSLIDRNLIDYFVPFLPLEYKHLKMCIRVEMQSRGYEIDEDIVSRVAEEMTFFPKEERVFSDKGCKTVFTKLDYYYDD
# Torsin-1A (Homo sapiens) [8] = biological target: Torsin-1A (Homo sapiens) (UniProt O14656); assay: small-molecule binders of mutant TOR1A in lysate, primary screen, cell lysate, small-molecule microarray, COS7 lysate, 635/667 nm fluorescence (AID 1150); conditions: COS7 hTOR1A mutant lysate, 635 nm fluorescence, higher = more signal;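 note: score pools 667 nm emission and signal to noise measuring lysate protein binding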
# [9] = test system: Sonic hedgehog protein (Shh); assay: small-molecule binders of Shh protein, primary screen, biochemical, small-molecule microarray, 635/667 nm fluorescence (AID 1151); conditions: small-molecule microarray binding, 635 nm fluorescence; higher = more signal;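 note: Shh protein binding to compounds spotted on small-molecule microarray slides; score combines spot fluorescence intensity with signal-to-noise across triplicate slides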
# [10] = E. coli DRC41 culture turbidity changes, primary screen, E. coli filamentation inducer project, strain DRC41, OD650, 48 h (AID 1152);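 note: E. coli MC1000 strain DRC41 lacking acrAB efflux pump and sulA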; conditions: E. coli DRC41 (acrAB sulA), higher = more signal, called active from +8 up or from −8 down
# [11] = small-molecule binders of probe aLefty1, primary screen, biochemical, small-molecule microarray, 635/667 nm fluorescence (AID 1153); conditions: higher = more signal;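 note: score merges spot fluorescence with signal-to-noise ratio from the scanned slide images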
# [12] = PSAC antagonists in infected red cells, primary screen, cell-based, P. falciparum Indochina, OD700, 1 h (AID 1154); conditions: P. falciparum Indochina infected RBC osmotic lysis, higher = more signal, called active from +8 up or from −8 down
# [13] = PSAC antagonists in infected red cells, primary screen, cell-based, P. falciparum Indochina, OD700, 2 h (AID 1155);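 note: lysis reports solute entry through the parasite surface anion channel PSAC; channel blockers reduce lysis of infected cells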; conditions: P. falciparum Indochina infected erythrocytes, osmotic lysis OD700; higher = more signal, called active from +8 up or from −8 down
# [14] = osmotic lysis modulators in infected erythrocytes, primary screen, PSAC antagonist project, cell-based, P. falciparum Indochina, OD700, 3 h (AID 1156); conditions: higher = more signal, called active from +8 up or from −8 down
# [15] = PSAC antagonists in infected red cells, primary screen, cell-based, P. falciparum Indochina, OD700, 18 h (AID 1157); conditions: P. falciparum Indochina infected erythrocytes, osmotic lysis OD700, 18 h; higher = more signal, called active from +8 up or from −8 down
# [16] = modulators of S6 phosphorylation in cells, primary screen, cell-based, A549, cytoblot, luminescence, serum-stimulated (AID 1158); conditions: A549 phospho-S6 cytoblot, 5 h, higher = more signal;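 note: serum-stimulated A549 lung adenocarcinoma cells; signal is phosphorylated S6 detected by cytoblot immunostaining with HRP secondary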
# [17] = biological target: NADPH oxidase 2 (Homo sapiens) (UniProt P04839); assay: NOX2-dependent H2O2 signal modulators, primary screen, NOX inhibitor project, cell-based, HEK293-NOX2, PMA-stimulated, Amplex Red fluorescence (AID 1159); conditions: 45 min, higher = more signal, called active from +8 up or from −8 down; note: test concentration not given here
# NADPH oxidase 2 (Homo sapiens), sequence (P04839 whole entry, looked up): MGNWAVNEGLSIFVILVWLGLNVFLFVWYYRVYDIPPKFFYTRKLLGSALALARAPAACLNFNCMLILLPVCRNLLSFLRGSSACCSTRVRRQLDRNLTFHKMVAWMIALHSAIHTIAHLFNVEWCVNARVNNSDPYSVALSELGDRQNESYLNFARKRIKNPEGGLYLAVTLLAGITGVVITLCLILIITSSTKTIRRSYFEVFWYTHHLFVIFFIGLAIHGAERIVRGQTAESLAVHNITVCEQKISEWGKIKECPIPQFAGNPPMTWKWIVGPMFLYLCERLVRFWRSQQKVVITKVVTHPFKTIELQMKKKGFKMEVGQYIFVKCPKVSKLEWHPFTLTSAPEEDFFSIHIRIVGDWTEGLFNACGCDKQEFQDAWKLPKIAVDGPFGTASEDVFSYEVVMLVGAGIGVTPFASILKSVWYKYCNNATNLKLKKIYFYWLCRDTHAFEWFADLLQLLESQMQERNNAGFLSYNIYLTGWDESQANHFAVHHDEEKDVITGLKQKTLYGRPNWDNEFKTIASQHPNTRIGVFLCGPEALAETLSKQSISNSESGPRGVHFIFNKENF
# [18] = biological target: NADPH oxidase 4 (Homo sapiens) (UniProt Q9NPH5); assay: NOX4-dependent H2O2 signal modulators, primary screen, NOX inhibitor project, cell-based, HEK293-NOX4, tetracycline-induced, Amplex Red fluorescence (AID 1160); conditions: 45 min, higher = more signal, called active from +8 up or from −8 down
# NADPH oxidase 4 (Homo sapiens), sequence (Q9NPH5 whole entry, looked up): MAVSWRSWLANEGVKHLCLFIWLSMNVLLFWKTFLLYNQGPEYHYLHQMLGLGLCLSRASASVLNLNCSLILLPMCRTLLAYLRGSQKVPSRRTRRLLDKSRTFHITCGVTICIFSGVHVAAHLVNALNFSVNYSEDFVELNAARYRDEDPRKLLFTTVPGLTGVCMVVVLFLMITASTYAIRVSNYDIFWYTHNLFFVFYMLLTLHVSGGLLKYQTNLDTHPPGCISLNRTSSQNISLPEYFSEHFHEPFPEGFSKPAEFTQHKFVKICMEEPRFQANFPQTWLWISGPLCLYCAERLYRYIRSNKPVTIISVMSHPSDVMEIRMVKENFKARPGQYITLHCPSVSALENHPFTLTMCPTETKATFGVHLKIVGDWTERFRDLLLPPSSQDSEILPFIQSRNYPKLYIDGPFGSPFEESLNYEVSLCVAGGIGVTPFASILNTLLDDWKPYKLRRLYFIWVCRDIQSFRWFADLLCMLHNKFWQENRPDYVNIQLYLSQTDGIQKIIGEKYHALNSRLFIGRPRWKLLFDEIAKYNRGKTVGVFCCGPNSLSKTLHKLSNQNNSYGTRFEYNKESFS
# [19] = biological target: NADPH oxidase 5 (Homo sapiens) (UniProt Q96PH1); assay: NOX5-dependent H2O2 signal modulators, primary screen, NOX inhibitor project, cell-based, HEK293-NOX5, Amplex Red fluorescence (AID 1161); conditions: HEK293-NOX5, ionomycin, 45 min, higher = more signal
# NADPH oxidase 5 (Homo sapiens), sequence (Q96PH1 whole entry, looked up): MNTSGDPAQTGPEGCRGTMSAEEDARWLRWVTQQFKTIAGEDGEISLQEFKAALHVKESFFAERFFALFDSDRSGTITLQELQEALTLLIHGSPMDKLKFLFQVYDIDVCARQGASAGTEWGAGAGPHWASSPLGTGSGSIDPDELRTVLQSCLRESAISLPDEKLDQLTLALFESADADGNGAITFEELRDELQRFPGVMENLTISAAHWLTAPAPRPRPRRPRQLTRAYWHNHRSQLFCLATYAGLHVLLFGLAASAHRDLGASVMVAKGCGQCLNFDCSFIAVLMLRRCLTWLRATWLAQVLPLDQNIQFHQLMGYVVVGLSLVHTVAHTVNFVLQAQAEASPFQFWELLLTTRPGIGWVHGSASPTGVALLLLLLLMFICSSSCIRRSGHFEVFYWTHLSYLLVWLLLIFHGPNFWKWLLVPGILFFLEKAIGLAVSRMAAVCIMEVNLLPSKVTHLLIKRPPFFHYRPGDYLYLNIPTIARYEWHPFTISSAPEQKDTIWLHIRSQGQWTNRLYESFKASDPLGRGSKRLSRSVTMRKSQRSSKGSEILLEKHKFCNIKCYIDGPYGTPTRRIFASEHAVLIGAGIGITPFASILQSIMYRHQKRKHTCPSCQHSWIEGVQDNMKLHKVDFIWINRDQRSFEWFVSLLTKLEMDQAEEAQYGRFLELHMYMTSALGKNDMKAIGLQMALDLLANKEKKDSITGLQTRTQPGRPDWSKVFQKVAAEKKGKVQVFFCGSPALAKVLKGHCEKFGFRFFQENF
# [20] = A549 cell viability effects, profiling panel, calcein-AM fluorescence, 48 h, basal (AID 1162); conditions: higher = more signal; note: test concentration not given here
Compound,composite z-score [1],z-score [2],z-score [3],z-score [4],composite z-score [5],composite z-score [6],composite z-score (Torsin-1A (Homo sapiens) [7]),composite z-score (Torsin-1A (Homo sapiens) [8]),composite z-score [9],z-score [10],composite z-score [11],z-score [12],z-score [13],z-score [14],z-score [15],z-score [16],z-score [17],z-score [18],z-score [19],z-score [20]
COc1ccc([Si](C)(C)[C@H]2[C@H](CC(=O)N(CCO)Cc3ccccc3)O[C@@]3(C(=O)N(Cc4cccc(N5C(=O)COc6ccccc65)c4)c4ccccc43)[C@@H]2C)cc1,0.223,-3.26 (inactive),2.61 (inactive),-1.58 (inactive),0.224,0.0566,0.275,0.493,2.03,2.01 (inactive),0.0437,12.7 (active),2.77 (inactive),0.144 (inactive),1.28 (inactive),0.721,0.0235 (inactive),0.789 (inactive),2.17,0.0715
COCCCNC(=O)[C@@]1(C)c2ccccc2C(=O)N(Cc2cc(F)cc(C(F)(F)F)c2)[C@H]1c1ccc(CO)cc1,-0.0509,-0.914 (inactive),-0.0512 (inactive),-0.883 (inactive),-0.624,-0.38,0.891,-0.439,-1.16,1.7 (inactive),-0.279,1.13 (inactive),0.459 (inactive),0.0539 (inactive),0.0567 (inactive),0.0396,0.184 (inactive),-1.4 (inactive),0.42,-0.0292
C=C[C@H](OC)[C@@H](OC(=O)Nc1ccc(OC)cc1)c1ccc(OC)c(O)c1,-0.307,-0.088 (inactive),2.03 (inactive),-1.53 (inactive),-1.38,-0.348,-0.86,-0.657,0.149,2.02 (inactive),-0.0984,1.27 (inactive),-1.23 (inactive),-1.84 (inactive),-1.83 (inactive),-0.443,-2.28 (inactive),-1.92 (inactive),-2,0.29
CC(C)N1CC=CC23O[C@@H]4/C=C\CCCOC(=O)C4[C@H]2C(=O)N(CCCO)[C@@H]3C1=O (stereo not given in full),-0.059,-0.354 (inactive),0.191 (inactive),-0.256 (inactive),-1.1,-0.176,-0.934,0.367,-0.102,1.71 (inactive),0.236,0.245 (inactive),0.0014 (inactive),1.1 (inactive),-0.083 (inactive),-0.108,1.58 (inactive),-1.85 (inactive),2.19,1.02
C=C(C1=CCN(S(=O)(=O)c2ccc(C)cc2)C1)[C@@H](OC(C)=O)[C@@H]1CCCN1S(=O)(=O)c1ccccc1[N+](=O)[O-],0.0375,-4.37 (inactive),2.02 (inactive),-1.11 (inactive),-1.05,-0.128,-0.499,-0.406,0.706,2.47 (inactive),-0.109,26.3 (active),17 (active),0.77 (inactive),0.623 (inactive),0.993,0.0272 (inactive),-1.36 (inactive),0.69,-0.498
CC(CO)N1C(=O)[C@@H]2C3C(=O)OCCC/C=C\[C@H]3OC23C=CCN(Cc2ccccc2)C(=O)[C@@H]13 (stereo not given in full),-0.146,-0.182 (inactive),-0.753 (inactive),-0.954 (inactive),-1.03,-0.31,-0.462,-0.276,0.194,2.52 (inactive),-0.24,0.38 (inactive),-0.999 (inactive),-0.513 (inactive),-0.899 (inactive),0.467,0.456 (inactive),-0.322 (inactive),1.36,1.59
C=C(COC)C(=O)CC[C@@H](OC(=O)c1ccccc1-c1ccccc1C(=O)O)c1cccc(OCCO)c1,0.0174,0.483 (inactive),2.37 (inactive),0.0416 (inactive),-0.52,-0.128,0.785,0.455,0.404,0.908 (inactive),-0.144,8.07 (active),1.28 (inactive),1.28 (inactive),0.236 (inactive),-0.178,3.24 (inactive),1.34 (inactive),-0.986,0.467
C=C(COC)/C(=C/C[C@H](OC(C)=O)c1cccc(OCCO)c1)c1cc(C(=O)OC)ccc1OC,0.44,-8.11 (active),11.5 (active),-0.4 (inactive),-0.356,-0.018,1.34,1.22,1.72,1.59 (inactive),-0.101,10.1 (active),1.78 (inactive),-2.63 (inactive),-0.0354 (inactive),1.44,-1.94 (inactive),0.00567 (inactive),-3.06,-0.344
COCCCNC(=O)[C@@]1(CCS(=O)(=O)c2ccccc2)N=C(c2ccc(OCCCO)cc2)O[C@H]1c1ccccc1CN=[N+]=[N-],0.671,-5.36 (inactive),2.57 (inactive),-1.7 (inactive),1.41,0.358,-0.183,0.186,0.744,2.33 (inactive),1.03,23.5 (active),4.65 (inactive),2.25 (inactive),0.425 (inactive),3.83,0.439 (inactive),-0.383 (inactive),-0.497,1
